The results in this text go back to ChEMBL document CHEMBL4513216, “Probing the Open Global Health Chemical Diversity Library for Multistage-Active Starting Points for Next-Generation Antimalarials” (ACS Infect Dis, 2020).

Among all 69,000 compounds or so, about 8,600 (12%) showed an effect of 50% or more. The sample holds strong results, similar compounds and a random draw of the others, so the mix is not that of the screen.

The test deals with Plasmodium berghei. Kind of test: Screen against P. berghei liver stage (PbLuc), transformed with Luciferase, at 10uM. The class given is functional, HepG2. The note with it: tested at 10 uM.
As for `Cc1nc(C2CCCN2C(=O)Cc2cccc(F)c2)nc(O)c1C` (stereo unspecified), the INHIBITION is 11.1%.
As for `CCn1cc(-c2cc(C(F)(F)F)nn2CCC#N)cn1`, the figure is 11.8%; as for `Cc1nc[nH]c1CN(Cc1ccc(F)cc1)C1CC(C)(C)NC(C)(C)C1`, 42.4%.
The figure for `CCN(CC)c1ccc(C(=O)N2CCCC(n3cncn3)C2)cn1` (stereo unspecified) is -12.7%.
`O=S(=O)(NCC1COc2ccccc2C1)N1CCOCC1` (stereo unspecified): the INHIBITION came out at 18.6%.
As for `Cc1ncsc1CCN(C)C(=O)CN1CCCCCC1=O`, the figure is 30.8%; as for `Cc1nnc([C@@H]2C[C@H]3CN(C(=O)c4c(C)noc4C)C[C@H]3O2)[nH]1`, 12.7%.
As for `O=C(c1cncs1)N1CCC(Cc2cnc3[nH]ccc3c2)CC1`, the figure is 64.1%; as for `Cc1cc(Cl)c(C)c(S(=O)(=O)N2CCN(Cc3ccccn3)CC2)c1Cl`, 18.6%; as for `NCC(=O)N1CCC2(CC1)CN(C(=O)Cc1ccc(Cl)cc1)CCO2`, -26.3%.
Consider `CCn1ncc2c1CCCC2NCc1ccc(OC)cc1OC` (stereo unspecified), for which the INHIBITION is 42%.
The figure for `Cc1cnn(Cc2cc(F)ccc2F)c1NC(=O)C1CCOCC1` is 72.3%.
As for `CN(Cc1ccncc1)c1cncc(Br)c1`, the INHIBITION is 33.4%.
Regarding `CS(=O)(=O)c1cccc(C(N)c2ccc(F)c(F)c2)c1` (stereo unspecified), the INHIBITION was -15%.
As for `CC(C)C1CN(S(=O)(=O)N(C)C)CCCN1Cc1ccc(F)cc1` (stereo unspecified), the figure is 12.8%.
The figure for `CCCc1cc(=O)[nH]c(-n2nc(-c3cccs3)cc2N)n1` is 83.8%.
On to `CC(CN1CCCC1=O)NC(=O)Nc1cccnc1-n1cccn1` (stereo unspecified), for which the INHIBITION came out at 4.66%.
The figure for `Cc1nc(N[C@H]2COC[C@@H]2N2CCCCC2)c2c(C)nn(C)c2n1` is 24.8%.
The figure for `Cc1ccc(C2CSCCN2C(=O)NCc2cccnc2)cc1` (stereo unspecified) is 4.66%; for `CC(CN1CCOC1=O)NC(=O)c1ccccc1Oc1ccccc1` (stereo unspecified) it is 18.4%.
Turning to `CC(C)n1[nH]c(=O)c2c1NC(=O)CC2c1cccc(O)c1` (stereo unspecified), the INHIBITION was determined as -47%.
As for `Cc1ccc(CN2CCN(c3nc4c(s3)c(C)nn4C)C(C)C2=O)cc1` (stereo unspecified), the figure is 78%; as for `Cc1nonc1CC(=O)N1C[C@H]2CC[C@@H](C1)N(Cc1ccccc1)C2=O`, 0.139%.
Regarding `Cc1ccc(N2C[C@@H](CN3CCOCC3)[C@@H](CO)C2)nn1`, the INHIBITION is 20.4%.
In the case of `COCCc1noc(Cn2c(=O)[nH]c3ccccc32)n1`, the INHIBITION was -16.5%.
As for `COCc1nnc(NC(=O)c2cn(C(C)C)c3ccc(OC)cc23)s1`, the INHIBITION is reported as -42.5%.
Regarding `O=C(NCC1CN(c2ncccn2)Cc2nccn2C1)c1cccnc1` (stereo unspecified), the INHIBITION stood at -86.4%.
As for `COc1ccccc1CC(=O)N1CCC(NCc2ccccn2)CC1`, the figure is 46.3%; as for `Cc1cc(CN2CC[C@H]3C(=O)N(c4cccnc4)CCO[C@H]3C2)no1`, 53.2%; as for `Cc1ccc(CN2CC[C@H]3[C@@H]2CCC(=O)N3CCN2CCCC2)s1`, 32.4%.
As for `Cc1cnc(N2CC[C@@H]3CN(Cc4ccncc4)CCO[C@@H]3C2)nc1`, the figure is -15.3%; as for `CC(NC(=O)Nc1cc(F)ccc1N1CCCCC1)c1nncn1C` (stereo unspecified), 25.7%; as for `CCCc1cc(N2CCCC2Cn2nc(C)cc2C)n2ncnc2n1` (stereo unspecified), -48.1%.
With `Cc1cc(F)cc(NC(=O)N(C)CC(C)(CO)CO)c1`, the INHIBITION was found to be -31.38%.
As for `Cc1cc(I)c2c(c1)C(=O)C(CN1CCCC1)(CN1CCCC1)CO2`, the figure is -55.3%.
As for `Cc1noc(C)c1-c1cncc(C2CCCN2Cc2cn(C)cn2)n1` (stereo unspecified), the figure is 26.8%.
Turning to `CC(C)NC(=O)C1CCN(c2snc3ccccc23)CC1`, the INHIBITION was determined as -15.5%.
As for `Cn1cc2ncn(CCCOc3cccnc3)c(=O)c2n1`, the figure is 14.3%; as for `Cc1c[nH]nc1C1CCCN(C(=O)Cn2cccn2)C1` (stereo unspecified), 2.71%; as for `C[C@@H]1CN(Cc2nc(C(N)=O)no2)CC[C@@]1(O)C1CCOCC1`, 59.1%.
As for `O=S(=O)(Cc1ccc(F)cc1F)NCCOc1cccnc1`, the figure is 46.1%; as for `O=C1NCCN(C(=O)c2cn3ccsc3n2)C1c1cccc(F)c1` (stereo unspecified), 43.6%; as for `O=C(c1ccc[nH]1)N1CCc2ncc(Cn3cccn3)n2CC1`, 25.6%.
Take `CNc1nc(C)cc(NCc2cc(C)cc3c(C)c(C)[nH]c23)n1`: the INHIBITION is recorded as 87.9%.
For `CC(C)CC(=O)NCc1cccc(OCCN(C)C2CCOCC2)c1`, the INHIBITION is listed as 71.3%.
The figure for `O=C(N1CCC(Oc2ccncc2)C1)C1(c2cccc(F)c2)CC1` (stereo unspecified) is 25.1%; for `CCC(C)N(CCOC)Cc1nc2c(cnn2C)c(=O)[nH]1` (stereo unspecified) it is 14.22%; for `CCCN1CCC(Cc2noc(-c3[nH]cnc3C)n2)CC1` it is -1.85%.
For `Cc1nn(C)c2c(N(C)Cc3ccco3)nc(C3CC3)nc12`, the INHIBITION came out at 19.7%.
For the compound `CC(=O)N1CCCN(C(=O)NC(C)Cn2ccnc2)CC1` (stereo unspecified), the INHIBITION is recorded as 24.2%.
The figure for `COCCNc1nc(-c2ccc(S(=O)(=O)N3CCCCCC3)cc2)cs1` is 62.8%; for `COCC1c2nnn(CC3CC3)c2CCN1C(=O)c1ccnnc1` (stereo unspecified) it is -16.2%; for `CC(C)C(=O)N1CCC2(CCCN(CCOc3ccccc3)C2)C1` (stereo unspecified) it is -4.27%.
The figure for `Cn1cnc(S(=O)(=O)N2CCCc3cccc(F)c32)c1Cl` is 39.7%.
Turning to `O=C(c1coc(COc2ccccc2F)n1)N1CCC[C@H]1CO`, the INHIBITION is 2.611%.
The figure for `COc1ccc(C[C@H]2CN(C(=O)CS(C)(=O)=O)CC[C@H]2OC)cc1` is 33.4%; for `O=C(CCn1cncn1)N1CCCC(CO)(CCCc2ccccc2)C1` (stereo unspecified) it is 72.3%; for `Cc1nn(C)c(C)c1C1CCCN1C(=O)c1ccc(C(N)=O)s1` (stereo unspecified) it is 22.8%.
Regarding `O=C(CCn1cccn1)N1C[C@H]2CC[C@@H](C1)N(Cc1ccccn1)C2=O`, the INHIBITION was determined as 8.47%.
As for `CC1CN(c2ccc(C#N)cn2)CCN1c1ccc2nncn2n1` (stereo unspecified), the figure is -9.69%; as for `CN(Cc1ccco1)Cc1ccccc1CNC(=O)c1cnccn1`, 63.3%; as for `O=C(CCNS(=O)(=O)c1ccccc1)N1CCOC(c2ccccc2)C1` (stereo unspecified), -74.1%.
As for `CNC(=O)[C@H]1C[C@H]2CN(C(=O)Nc3ccccc3)C[C@@H]1O2`, the INHIBITION turned out to be -26.5%.
Regarding `Cn1nc(C(=O)N2CCC(Oc3ccc(C#N)cn3)CC2)ccc1=O`, the INHIBITION came out at 25.8%.
Consider `CC(=O)N1CCN(c2cc(CCN)nc(C3CC3)n2)CC1`, for which the INHIBITION came to 3.91%.
The figure for `O=C(CC1CC1)NCc1cn2c(n1)CN(Cc1cccc(F)c1)CC2` is 50.9%.
As for `N#Cc1cccc(CS(=O)(=O)NCC(O)Cc2ccccc2)c1` (stereo unspecified), the figure is 30.8%; as for `COCCCC(=O)N1CCC(Nc2cccnn2)CC1`, 31.9%.
The figure for `O=C(c1cccc(F)c1)N1CCC2(CC1)CN(c1ccccn1)CCO2` is 57.9%; for `Cc1ccc(N2CCN(C(=O)[C@@H]3CCC(=O)N3)CC2=O)cc1` it is 4.95%.
With `O=C(c1ccn(-c2ccc(F)cc2)n1)N1CCCC(n2ccnc2)C1` (stereo unspecified), the INHIBITION turned out to be -17%.
`O=C(OCC1CCCN1)c1cccc(NC(=O)c2ccco2)c1` (stereo unspecified): the INHIBITION is on record as -142%.
As for `CN(C)C(=O)N1CCN(c2cc(N3CCCC3CO)ncn2)CC1` (stereo unspecified), the figure is -3.68%.
On to `CS(=O)(=O)N1CCCC12CCCN(C(=O)c1ccc[nH]1)C2` (stereo unspecified), for which the INHIBITION is recorded as -24.8%.
The figure for `Cn1cnnc1C1CCCN(C(=O)COCc2ccccc2)C1` (stereo unspecified) is 45.7%; for `NC(=O)C1(c2cnccn2)CCCN1C(=O)Cc1ccsc1` (stereo unspecified) it is 12.84%.
On to `O=C(c1cscn1)N1CC[C@]2(C[C@@H](OCCN3CCCC3)CO2)C1`, for which the INHIBITION is 43.2%.
As for `CN1CCN(Cc2cnc3n2CCN(C(=O)c2ccoc2)C3)CC1`, the figure is 59%; as for `Cc1cc(Cl)ccc1S(=O)(=O)NCC(C)N1CCN(C)CC1` (stereo unspecified), 68.3%.
For the compound `Cc1cnn(CCNCc2nnc(-c3ccccc3)o2)c1`, the INHIBITION turned out to be 31.3%.
As for `O=C(C1CCOCC1)N1C[C@H]2CCC[C@@]2(COCc2ccccn2)C1`, the figure is 53%.
In the case of `CCOCC(=O)N1C[C@@H]2COC[C@]2(c2nc(C)no2)C1`, the INHIBITION is on record as 63.8%.
The figure for `Cn1cc(CN2C[C@@H]3COC[C@]3(CNC(=O)c3ccco3)C2)cn1` is 52%; for `CCN(Cc1nc2c(cnn2C)c(=O)[nH]1)Cc1ccccc1Cl` it is -29.8%; for `Cc1nn(C)c2c(N3CCN(C(=O)C4CCCCC4)CC3)ncnc12` it is 44.1%.
The figure for `Cc1cccnc1NCCNC(=O)C1CCN(C(=O)N(C)C)CC1` is 50.2%.
Turning to `CN1CC(=O)N(c2cccc(F)c2)CC12CCN(S(C)(=O)=O)C2` (stereo unspecified), the INHIBITION was determined as -5.12%.
Take `O=C1[C@H]2CN(S(=O)(=O)C3CC3)C[C@H]2CN1CC1CC1`: the INHIBITION was determined as 3.69%.
The figure for `COc1cc(Oc2ccc(C(N)=O)cn2)ccc1CN1CCCC1` is -0.27%.
As for `COC(=O)C(C)(C)NC(=O)C1CC(=O)N(CC(C)C)C1` (stereo unspecified), the figure is -22.1%; as for `COc1cc(C)nc(N2CCN(C(=O)CN(C)C(C)C)CC2)n1`, 59.9%; as for `CCn1cc(C(=O)Nc2cc(C)ccc2C)cn1`, 3.04%.
The figure for `Cn1ccc(-c2cc(C(=O)N3CCC(O)CC3)c3ccccn23)n1` is 42.1%; for `N#Cc1cc(F)ccc1NCC1CCS(=O)(=O)CC1` it is -3.26%; for `Cc1cc(N)nc(SC2CCCN(Cc3ccccc3)C2=O)n1` (stereo unspecified) it is 26.8%.
On to `CC(C)CCN1C2(CCN(C(=O)CN(C)C)C2)c2ccccc2S1(=O)=O` (stereo unspecified), for which the INHIBITION is on record as 21.4%.
As to `O=C(c1cccnc1)N1C[C@H]2CC[C@@H](C1)N(Cc1ccc(F)cc1Cl)C2`, the INHIBITION turned out to be -30%.
As for `Cc1noc(C)c1-c1ccc(C2CCCN2CCC(N)=O)nc1` (stereo unspecified), the figure is 30.4%; as for `CCCC1CCCN(C(=O)Nc2cccnc2OC)CC1` (stereo unspecified), 81.6%.
The figure for `CC(=O)N(Cc1noc(C)n1)C1CCN(Cc2c(C)noc2C)C1` (stereo unspecified) is -27.8%; for `c1ccc(CN2CCc3ncnc(C4CC4)c3CC2)nc1` it is 21.1%; for `Cc1c[nH]c(CN(C)C(C(=O)O)c2c(F)cccc2OC(C)C)n1` (stereo unspecified) it is 58.2%.
The figure for `Cc1cc(C)n(C2CCN(c3ncnc4c3CCC4)C2)n1` (stereo unspecified) is 36.1%; for `CC(C)c1ccc(OCCC(=O)N2CCC(C(N)=O)CC2)cc1` it is 32.2%.
As to `Cc1ccc(CN2CCCC(c3nn(C)c4nccnc34)C2)s1` (stereo unspecified), the INHIBITION is reported as 37.6%.
As for `Cc1n[nH]c(C)c1NC(=O)c1cccc(OCC(F)(F)F)n1`, the figure is -14.9%.
